PubChem BioAssay (EPA / NIEHS)
Active and inactive are the calls of the source. How the source made its calls: active means hit-call score of the fitted dose curve at least 0.9, where 1 is the maximum; inactive means score below 0.9.

How the values were obtained:
[1] = read-out: Tissue Factor, F3 (gene 2152); assay: BSK_CASM3C_TissueFactor: BioMAP Diversity Plus: CASM3C Assay for Tissue Factor Biomarker Activity (AID 2283052); settings: primary human coronary artery smooth muscle cells; actives raise or lower the signal;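 further: cell surface tissue factor protein level read by ELISA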
[2] = read-out: Interferon-gamma inducible Protein 10 (IP10), CXCL10 (gene 3627); assay: BSK_hDFCGF_IP10: BioMAP Diversity Plus: hDFCGF Assay for Interferon-gamma inducible Protein 10 (IP10) Biomarker Activity (AID 2283053); settings: primary human foreskin fibroblasts; actives raise or lower the signal
Method in brief: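 Primary human foreskin fibroblasts exposed to chemicals for 24 h. IP-10 measured by ELISA; changes fitted bidirectionally against DMSO baseline.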

[3] = read-out: Urokinase-type plasminogen activator receptor (uPAR), PLAUR (gene 5329); assay: BSK_CASM3C_uPAR: BioMAP Diversity Plus: CASM3C Assay for Urokinase-type plasminogen activator receptor (uPAR) Biomarker Activity (AID 2283054); settings: primary human coronary artery smooth muscle cells; actives raise or lower the signal;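 further: cell-surface uPAR protein level quantified by ELISA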
[4] = read-out: Vascular cell adhesion molecule 1 (VCAM1), VCAM1 (gene 7412); assay: BSK_CASM3C_VCAM1: BioMAP Diversity Plus: CASM3C Assay for Vascular cell adhesion molecule 1 (VCAM1) Biomarker Activity (AID 2283055); settings: primary human coronary artery smooth muscle cells; actives raise or lower the signal;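 further: VCAM-1 protein level quantified by ELISA on the cells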
[5] = read-out: Collagen III, COL3A1 (gene 1281); assay: BSK_hDFCGF_CollagenIII: BioMAP Diversity Plus: hDFCGF Assay for Collagen III Biomarker Activity (AID 2283056); settings: primary human foreskin fibroblasts; actives raise or lower the signal
Method in brief: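 Response relative to DMSO, fitted in both directions, reflects ELISA-measured collagen III in human primary skin fibroblasts 24 h after compound addition.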

[6] = read-out: Epidermal growth factor receptor (EGFR), EGFR (gene 1956); assay: BSK_hDFCGF_EGFR: BioMAP Diversity Plus: hDFCGF Assay for Epidermal growth factor receptor (EGFR) Biomarker Activity (AID 2283057); settings: primary human foreskin fibroblasts; actives raise or lower the signal
Method in brief: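 Primary human foreskin fibroblasts (hDFCGF system), sampled 24 h after dosing; EGFR quantified by ELISA. Bidirectional fit relative to DMSO baseline; SRB total-protein staining in parallel cultures for cytotoxicity.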

[7] = read-out: Interleukin-8 (IL8), CXCL8 (gene 3576); assay: BSK_hDFCGF_IL8: BioMAP Diversity Plus: hDFCGF Assay for Interleukin-8 (IL8) Biomarker Activity (AID 2283058); settings: primary human foreskin fibroblasts; actives raise or lower the signal
Method in brief: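 Fibroblast monolayers (human foreskin, hDFCGF) received test chemical for 24 h before ELISA detection of IL-8; either increases or decreases relative to DMSO count as activity.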

[8] = BSK_hDFCGF_Proliferation: Cell Proliferation Assessment in the BioMAP Diversity Plus: hDFCGF Assay (AID 2283059); settings: primary human foreskin fibroblasts;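 further: curves fitted for both rise and fall of signal versus DMSO baseline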
Method in brief: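 This proliferation readout used SRB total-protein staining of human foreskin fibroblasts […], normalized to DMSO with bidirectional curve fitting.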

[9] = read-out: Macrophage colony-stimulating factor (MCSF), CSF1 (gene 1435); assay: BSK_hDFCGF_MCSF: BioMAP Diversity Plus: hDFCGF Assay for Macrophage colony-stimulating factor (MCSF) Biomarker Activity (AID 2283060); settings: primary human foreskin fibroblasts; actives raise or lower the signal
Method in brief: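 fibroblasts (human foreskin, primary), 24 h post-dose; M-CSF by ELISA; bidirectional fit, DMSO = baseline.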

[10] = BSK_hDFCGF_SRB: Viability Assessment in the BioMAP Diversity Plus: hDFCGF Assay (AID 2283061); settings: primary human foreskin fibroblasts;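 further: cells exposed to compound for 24 h before the read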
Method in brief: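 SRB-based viability read on primary human skin fibroblasts at 24 h: TCA fixation, 0.1% dye, 560 nm. Gain or loss of signal is fitted against the DMSO negative control.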

[11] = read-out: TIMP metallopeptidase inhibitor 1 (TIMP1), TIMP1 (gene 7076); assay: BSK_hDFCGF_TIMP1: BioMAP Diversity Plus: hDFCGF Assay for TIMP metallopeptidase inhibitor 1 (TIMP1) Biomarker Activity (AID 2283062); settings: primary human foreskin fibroblasts; actives raise or lower the signal
Method in brief: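 Bidirectional curve fitting against DMSO baseline yielded this endpoint, based on ELISA detection of TIMP-1 in primary human foreskin fibroblasts exposed to compound for 24 h.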

[12] = read-out: Monokine induced gamma interferon (MIG), CXCL9 (gene 4283); assay: BSK_hDFCGF_MIG: BioMAP Diversity Plus: hDFCGF Assay for Monokine induced gamma interferon (MIG) Biomarker Activity (AID 2283063); settings: primary human foreskin fibroblasts; actives raise or lower the signal
Method in brief: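 Endpoint derived by bidirectional fitting relative to DMSO; MIG quantified via ELISA in primary human foreskin fibroblasts harvested 24 h after dosing.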

[13] = read-out: Matrix Metallopeptidase 1 (MMP1), MMP1 (gene 4312); assay: BSK_hDFCGF_MMP1: BioMAP Diversity Plus: hDFCGF Assay for Matrix Metallopeptidase 1 (MMP1) Biomarker Activity (AID 2283064); settings: primary human foreskin fibroblasts; actives raise or lower the signal
Method in brief: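 hDFCGF primary fibroblasts (human foreskin); chemical added; 24 h; MMP1 by ELISA; bidirectional fit vs DMSO.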

[14] = read-out: Vascular cell adhesion molecule 1 (VCAM1), VCAM1 (gene 7412); assay: BSK_hDFCGF_VCAM1: BioMAP Diversity Plus: hDFCGF Assay for Vascular cell adhesion molecule 1 (VCAM1) Biomarker Activity (AID 2283065); settings: primary human foreskin fibroblasts; actives raise or lower the signal;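 on AC50: VCAM-1 protein level quantified by ELISA after 24 h chemical exposure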
Method in brief: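 Measured after 24 h chemical treatment of primary human skin fibroblasts, VCAM-1 was detected by ELISA and concentration-response analysed in both directions versus DMSO vehicle.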

[15] = read-out: Plasminogen activator inhibitor-1 (PAI1), SERPINE1 (gene 5054); assay: BSK_hDFCGF_PAI1: BioMAP Diversity Plus: hDFCGF Assay for Plasminogen activator inhibitor-1 (PAI1) Biomarker Activity (AID 2283066); settings: primary human foreskin fibroblasts; actives raise or lower the signal
Method in brief: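 Human foreskin fibroblast primary cells, 24 h chemical exposure; PAI-1 measured by ELISA. Bidirectional fitting relative to DMSO; parallel cultures stained with SRB for total protein to flag overt cytotoxicity.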

[16] = read-out: Intercellular Adhesion Molecule 1 (ICAM1), ICAM1 (gene 3383); assay: BSK_KF3CT_ICAM1: BioMAP Diversity Plus: KF3CT Assay for Intercellular Adhesion Molecule 1 (ICAM1) Biomarker Activity (AID 2283067); settings: primary human keratinocytes with fibroblasts; actives raise or lower the signal
Method in brief: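 Bidirectional curve fitting against a DMSO baseline was applied to ICAM-1 ELISA signal from primary human skin co-cultures harvested 24 h after treatment, with SRB staining of parallel wells for overt cytotoxicity.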

[17] = read-out: Interferon-gamma inducible Protein 10 (IP10), CXCL10 (gene 3627); assay: BSK_KF3CT_IP10: BioMAP Diversity Plus: KF3CT Assay for Interferon-gamma inducible Protein 10 (IP10) Biomarker Activity (AID 2283068); settings: primary human keratinocytes with fibroblasts; actives raise or lower the signal
Method in brief: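 Signal is secreted/surface IP-10 by ELISA in a human primary skin co-culture of keratinocytes and foreskin fibroblasts, taken 24 h post-dosing; DMSO served as negative control.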

[18] = BSK_KF3CT_SRB: Viability Assessment in the BioMAP Diversity Plus: KF3CT Assay (AID 2283069); settings: primary human keratinocytes with fibroblasts;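 further: total protein by sulforhodamine B staining as a cytotoxicity measure; fitted for both signal gain and loss against DMSO baseline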
Method in brief: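 Keratinocytes co-cultured with foreskin fibroblasts (human primary); chemical added, 24 h; fix 10% TCA, stain 0.1% SRB, A560. Bidirectional fit vs DMSO.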

[19] = read-out: Interleukin-1 alpha (IL1a), IL1A (gene 3552); assay: BSK_KF3CT_IL1a: BioMAP Diversity Plus: KF3CT Assay for Interleukin-1 alpha (IL1a) Biomarker Activity (AID 2283070); settings: primary human keratinocytes with fibroblasts; actives raise or lower the signal
Method in brief: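 Chemicals were dosed onto co-cultured human keratinocytes and foreskin fibroblasts, IL-1a was quantified by ELISA at 24 h, and activity was fitted in both directions relative to DMSO controls.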

[20] = read-out: TIMP metallopeptidase inhibitor 2 (TIMP2), TIMP2 (gene 7077); assay: BSK_KF3CT_TIMP2: BioMAP Diversity Plus: KF3CT Assay for TIMP metallopeptidase inhibitor 2 (TIMP2) Biomarker Activity (AID 2283071); settings: primary human keratinocytes with fibroblasts; actives raise or lower the signal
Method in brief: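 Co-culture of human primary keratinocytes and foreskin fibroblasts, measured 24 h after chemical dosing. TIMP-2 quantified by ELISA and fitted in both directions relative to DMSO. Cytotoxicity checked in parallel cultures by SRB total-protein staining.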

Measured: AC50

CCCC[C@H]1CN(CC2CCOCC2)C(=O)OC12CCN(C1(C)CCN(C(=O)c3c(C)ncnc3C)CC1)CC2
inactive: all assays above

CC(=O)CC(c1ccccc1)c1c(O)c2ccccc2oc1=O (stereo not drawn)
inactive: all assays above

O=[Si]=O
not listed: [13]
inactive: all other assays above

Oc1ccccc1O
active: [2] 14.1 µM | [4] 5.64 µM | [8] 12 µM | [9] 13.3 µM | [12] 11.2 µM | [14] 2.5 µM | [16] 4.58 µM | [19] 4.75 µM
not listed: [5]
inactive: all other assays above

O=C(O)c1[nH]n(-c2ccc(S(=O)(=O)O)cc2)c(=O)c1N=Nc1ccc(S(=O)(=O)O)cc1
not listed: [5]
inactive: all other assays above

Cc1ccc(-c2cc(C(F)(F)F)nn2-c2ccc(S(N)(=O)=O)cc2)cc1
active: [1] 36.7 µM | [3] 30.4 µM | [4] 29.9 µM
not listed: [5]
inactive: all other assays above

OCC(CO)n1cnc(-c2ccc(F)cc2)c1-c1ccnc(Oc2ccccc2)n1
active: [4] 2.33 µM | [9] 0.148 µM | [14] 1.8 µM
not listed: [13]
inactive: all other assays above

C=CCCCCCCCCCCCC
not listed: [13]
inactive: all other assays above

CCC(C)N(C)C(=O)c1cc2ccccc2c(-c2ccccc2Cl)n1 (stereo not drawn)
not listed: [13]
inactive: all other assays above

O=Cc1ccccc1C=O
not listed: [13]
inactive: all other assays above

CCc1nc(N)nc(N)c1-c1ccc(Cl)cc1
not listed: [5]
inactive: all other assays above

C/C=C/c1ccc(OC)cc1
not listed: [5]
inactive: all other assays above

CC(C)(C)c1ccccc1
not listed: [13]
inactive: all other assays above

CC(=O)S[C@H](C(=O)N[C@H]1Cc2ccccc2[C@H]2CCC[C@@H](C(=O)O)N2C1=O)C(C)C
not listed: [5]
inactive: all other assays above

CCCCCCC(C=O)=Cc1ccccc1
active: [2] 32.6 µM | [5] 30.1 µM | [8] 28.9 µM | [10] 31.5 µM | [14] 32 µM | [17] 30.5 µM
not listed: [13]
inactive: all other assays above

CC(=O)OC1CC(C)OC(C)O1 (stereo not drawn)
active: [15] 0.523 µM
not listed: [13]
inactive: all other assays above

O=C(N[C@@H](c1ccccc1)[C@@H]1CCCCN1)c1cccc(C(F)(F)F)c1Cl
active: [2] 10.5 µM | [8] 28.7 µM | [15] 9.69 µM | [16] 30.7 µM | [17] 37.1 µM | [18] 30.3 µM | [20] 12.4 µM
not listed: [13] | [19]
inactive: all other assays above

O=NO
not listed: [5]
inactive: all other assays above

COc1ccc(C(=O)Nc2nc3ccccc3c(NCc3ccccc3)c2C#N)cc1
active: [8] 5.53 µM
not listed: [5]
inactive: all other assays above

NC=O
active: [8] 19.2 µM
not listed: [5]
inactive: all other assays above

Cc1cc(Cc2ccc(N)c(C)c2)ccc1N
active: [8] 3.12 µM
not listed: [13]
inactive: all other assays above

c1ccc2occc2c1
not listed: [13]
inactive: all other assays above

Oc1ccc(O)cc1
inactive: [1] | [3] | [6] | [18] | [19] | [20]
active: [2] 20.6 µM | [4] 9.44 µM | [5] 20 µM | [7] 31.5 µM | [8] 0.465 µM | [9] 11.6 µM | [10] 12 µM | [11] 13.4 µM | [12] 18.7 µM | [14] 13.5 µM | [15] 14.7 µM | [16] 6.66 µM | [17] 20 µM

COc1ccc(OC(F)(F)F)cc1CN[C@H]1CCCN[C@H]1c1ccccc1
not listed: [8]
inactive: all other assays above

CCCCOC(=O)CCCCC(=O)OCCCC
not listed: [5]
inactive: all other assays above

CC(=O)O
active: [8] 31.2 µM
not listed: [13]
inactive: all other assays above

C=CCc1ccc(OC)c(OC)c1
not listed: [5]
inactive: all other assays above

CO[C@@H]1COCC[C@@H]1N[C@@H]1CC[C@@](C(=O)N2CCc3ncc(C(F)(F)F)cc3C2)(C(C)C)C1
not listed: [5]
inactive: all other assays above
